# IMPase Li inh = IMPase inhibition in cells with lithium potentiation | CHO-M1 cells, IP1 TR-FRET (IP-One), carbachol + lithium | Potency, µM (top dose mostly 59.4 µM), hits mostly inhibitors | 210,000 tested, 0.35% active; active = well fitted curve in the direction sought with a large enough effect; inconclusive = small, poorly fitted or top-dose-only effect, or another doubt; inactive = no such curve, though single readings can be large; an effect the other way counts as inactive or inconclusive;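 note: IP1 builds up when IMPase is blocked and the TR-FRET signal falls; nearly all actives have a fitted effect of over 50% in size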
#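 CHO-M1, 2000 cells/well, 16–30 h culture; cpd + low Li+, 30 min 37C; lysis with d2-IP1/Eu-anti-IP1 Ab, 10 min RT; TR-FRET 665/620 ratio and 620 channel; AC50 via Hill.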
# PNC assembly inh = perinucleolar compartment assembly inhibition | PC3M PTB-GFP, PNC prevalence imaging, 16 h; stronger effect = lower value | activity change (PNC), negative = inhibition, % at 10 µM | 140,000 tested, 3.1% active;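 active = readout at or below -70, meaning at least 70% loss of cells showing the perinucleolar compartment, a nuclear body marking cancer cells; inconclusive = readout between -30 and a set limit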
#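 Compounds are pinned in duplicate onto adhered PC3M cells stably expressing GFP-tagged PTB and incubated 16 h at 37 C. Cells are then fixed, nuclei stained with Hoechst, and PNC-positive cells counted.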
# IMPase inh = membrane-permeable compound that blocks inositol monophosphatase | CHO-M1 cells, IP1 accumulation, HTRF TR-FRET ratio | inhibition (IP1 accumulation), % at 46.1 µM | 120,000 tested, under 10 active | AID 901; active = well fitted curve in the direction sought with a large enough effect in the signal ratio, not every such curve was filed as active; inconclusive = small, poorly fitted or top-dose-only effect, or a change in a side signal; inactive = no such curve, though single readings can be large or run the other way; the % refers to the signal ratio;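 note: cells stimulated with carbachol in lithium chloride buffer; higher means more IMPase inhibition seen as more IP1 and lower FRET ratio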
#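 Elevated IP1 in lysates lowers TR-FRET signal (665/620 ratio and 620 channel reported). Cells were CHO-M1, given carbachol (50 uM as added) plus 50mM LiCl, pH 7.4, 30 min, 37C; compounds titrated up to 46 uM; AC50 by Hill equation.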
# HPGD block = blocks human HPGD enzyme activity; P15428; purified HPGD, NADH fluorescence kinetic, PGE2 substrate; Potency, µM, actives largely listed as inhibitors; 150,000 tested, 4.3% active
#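 20 nM HPGD preincubated 15 min at room temperature with compound in 50 mM Tris-HCl pH 8, 0.01% Tween 20. Started with 1 mM NAD+ and 30 uM prostaglandin E2; NADH fluorescence (360/450 nm) read 5 times over 30-s intervals, last minus first.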
# ALDH1A1 inh = inhibitors of human aldehyde dehydrogenase 1A1 | 220,000 tested, 7.3% active | AID 1030 | Potency, µM (highest dose often 75.3 µM), actives largely listed as inhibitors | Purified ALDH1A1, NADH fluorescence, propionaldehyde substrate
# Target sequence (P00352 whole entry, looked up): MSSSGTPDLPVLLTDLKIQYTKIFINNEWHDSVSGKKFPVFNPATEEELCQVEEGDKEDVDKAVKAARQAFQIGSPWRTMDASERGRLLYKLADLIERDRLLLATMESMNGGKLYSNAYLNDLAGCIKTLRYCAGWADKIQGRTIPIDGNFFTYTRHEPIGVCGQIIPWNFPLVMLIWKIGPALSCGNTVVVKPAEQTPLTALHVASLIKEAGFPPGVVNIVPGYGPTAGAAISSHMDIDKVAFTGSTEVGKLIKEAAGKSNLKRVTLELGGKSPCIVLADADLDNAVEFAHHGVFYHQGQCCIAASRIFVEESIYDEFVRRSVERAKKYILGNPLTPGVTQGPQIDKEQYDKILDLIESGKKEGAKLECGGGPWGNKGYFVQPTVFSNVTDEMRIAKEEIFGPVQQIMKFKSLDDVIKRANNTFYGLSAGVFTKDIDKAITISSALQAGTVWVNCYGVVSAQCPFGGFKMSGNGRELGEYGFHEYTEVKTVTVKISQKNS
# ALOX12 inhib = inhibitors of human 12-lipoxygenase (ALOX12); P18054; purified 12-hLO, xylenol orange hydroperoxide absorbance; Potency, µM (highest dose often 57.1 µM), actives largely listed as inhibitors; 150,000 tested, 0.12% active; active = well fitted curve in the direction sought with a large enough effect; inconclusive = small, poorly fitted or top-dose-only effect, or another doubt; inactive = no such curve, though single readings can be large; an effect the other way counts as inactive or inconclusive; note: nearly all actives have a fitted effect of over 55% in size
#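 150 nM 12hLO, 25 mM Hepes pH 7.0 + 0.01% Triton X-100; cpd preinc 15 min RT; 40 uM arachidonic acid, 30 min RT; Fe-XO 30 min; A573/A405 ratio as read-out.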
# Numbers stand for hits; - = inactive; ? = inconclusive; . = no result shown; ! = not confirmed by another sample; [ ] = another dose, or the depositor's remark. Rows were chosen to be rich in hits. Some 11% of all compounds tested hit in one or more screens of this group. Unless noted, calls come from the whole dose curve; as a rule, active = well fitted inhibition curve with a large enough effect (not every such curve was filed as active); inconclusive = small, poorly fitted or top-dose-only effect, or another doubt; inactive = no such curve, though single readings can be large or run the other way.
SMILES,IMPase Li inh,PNC assembly inh,IMPase inh,HPGD block,ALDH1A1 inh,ALOX12 inhib
CC1S/C(=N/N=C/c2ccco2)N(Cc2ccccc2)C1=O (configuration not stated),.,.,.,.,10µM,.
Cc1cccc(C)c1NC(=S)NC(C)CCc1ccccc1 (configuration not stated),-,-82,-,-,-,?
CCOC(=O)C1=C(N)OC2=C(C(=O)CC(C)(C)C2)C1c1ccc(CC)s1 (configuration not stated),-,.,.,.,-,.
Cc1ccc(S(=O)(=O)N(C)C)cc1NC(=S)N1CCc2ccccc21,-,.,.,.,25µM,.
Cn1c(=O)c(=O)n(C)c2cc(N3CCCC3)c(NC(=O)c3ccc(C(C)(C)C)cc3)cc21,.,.,-,.,.,.
COCCNC(=S)N(Cc1cccs1)Cc1cc2cccc(C)c2[nH]c1=O,-,.,.,.,12.6µM,.
FC(F)(F)c1ccccc1-c1nc(NCc2cccs2)c2ccccc2n1,-,.,.,.,?,.
O=C(COC(=O)/C=C/c1ccc(Cl)cc1)NCCC1=CCCCC1,-,-90,.,-,-,-
Nc1nc(-c2cccnc2)cc(-c2cc(-c3cccnc3)nc(N)n2)n1,-,.,.,-,-[13.5 µM],-[11.4 µM]
C=CCC(C)(O)/C=C/c1ccccc1 (configuration not stated),-,.,.,-,-,.
Oc1cc2c(cc1O)[C@H]1c3ccc(O)c(O)c3OC[C@@]1(O)C2,-,.,-,12.6µM,-,-
CC/C=C\C/C=C\C/C=C\C/C=C\C=C\C(O)CCCC(=O)O (configuration not stated),-,.,.,-,-,-
CC(=O)c1nc(N2C(=O)CC(Cc3ccccc3)C2=O)sc1C (configuration not stated),?,-,.,28µM,-,-
O=S(=O)(NC(=S)NC1CCCCC1)c1ccc(Cl)cc1,-,.,.,.,25µM,.
CCOC(=O)c1ccccc1NC(=S)N1CCC(C)CC1,-,-,.,-,-,-
O=C(Nc1ccc2c(c1)OCO2)c1ccc(S(=O)(=O)N2CCCC2)cc1,-,.,.,.,?,.
CCCN1C(=O)C(O)(C2CC(=O)CC(C)(C)O2)c2ccccc21 (configuration not stated),-,-,-,-,0.794µM,-
COc1ccc(CCNC(=O)Cn2c(=O)n(-c3ccc(F)cc3)c(=O)c3sccc32)cc1OC,-,.,.,.,-,.
COc1ccc(Nc2nc3ccc(C)cn3c(=O)c2/C=N/O)cc1,-,.,.,.,-,.
O=C(O)c1ccccc1NS(=O)(=O)c1cccc2ccccc12,.,.,.,-,-,-
COc1ccc(C(=O)c2c(C)c3cc(C)ccc3n2CC(O)CN2CCOCC2)cc1 (configuration not stated),-,?,.,-,11µM,-
CC(=O)OC1CC[C@]2(C)C(CC(OC(C)=O)[C@@]3(C)C4=CC(=O)OC(c5ccoc5)[C@]4(C)CCC23)C1(C)C (some centres not stated),-,.,.,-,-,-
COc1ccc(OC)c(S(=O)(=O)N2CCC(C(=O)NCCC3=CCCCC3)CC2)c1,-,-100.0,-,-,22.4µM,-
Cc1ccc(NC(=S)Nc2cccc3cnccc23)cc1,-,.,.,.,13µM,.
O=C(COc1ccccc1)N1CCN=C1c1ccccc1,-,-,-,-,-,-
SMILES,IMPase Li inh,PNC assembly inh,IMPase inh,HPGD block,ALDH1A1 inh,ALOX12 inhib
CCC(=O)NC(=S)Nc1ccc(NC(=S)NC(=O)c2ccccc2)cc1,-,.,.,.,25.1µM,.
CCCCNc1nc2c(S(=O)(=O)c3ccccc3)nnn2c2ccccc12,8.9µM,.,.,.,?,.
C[C@H]1Cc2c(COc3ccccc3)nc3c(c2CO1)CN(C(=O)C1CC1)CC3,-,.,.,-,-[13.5 µM],-[11.4 µM]
Cc1c(NC(=S)N2CCN(c3ccc(F)cc3)CC2)c(=O)n(-c2ccccc2)n1C,-,.,.,.,-,.
C[C@@](N)(C(=O)O)c1ccc(S(=O)(=O)O)cc1,-,.,-,-,-,-
COC(=O)c1sccc1NC(=O)Nc1cccc(F)c1,-,.,.,.,-,.
Cc1nn(CCC(=O)NNC(=S)Nc2ccc(Cl)cc2)c(C)c1[N+](=O)[O-],-,-,-,-,22.4µM,-
C=C1C2c3ccccc3C(CC2(C)O[Si](C)(C)C)N1C(=O)OC (configuration not stated),-,.,.,-,-[13.5 µM],-[11.4 µM]
Cc1nc2ccccc2c(=O)n1CC(=O)N1CCOCC1,-,-85,-,-,-,-
COc1ccc(S(=O)(=O)/N=C2/NC(=O)/C(=C/c3ccco3)S2)cc1,-,-,.,?,22µM,-
CCOc1ccc(C2C(C#N)=C(N)SC(N)=C2C#N)cc1OC,?,?,?,25µM,?,-
Cc1ccc(CN2C(=O)/C(=C\c3ccc(C(=O)NCc4cccnc4)cc3)Oc3ccccc32)cc1,-,?,-,?,?,-
CCC(=O)NNC(=S)NC(=O)c1ccc(C)cc1,-,.,.,.,20µM,.
CCOC(=O)Nc1cc(Br)c2c(c1)OCCO2,-,-,-,14.1µM,-,-

# Assay outcomes deposited in PubChem BioAssay by National Center for Advancing Translational Sciences (NCATS).
